# Test results taken from PubChem BioAssay.
# Active and inactive are the calls of the source. Unless noted, the rule behind the calls is not given here.
# Legend:
# [1] = HepG2 liver cancer cell viability effects, profiling panel, resazurin fluorescence, 24 h, PK04 Diversity Set (AID 1172); details: higher = more signal
# [2] = basal S. cerevisiae growth modulation, no modifier, primary screen, OD600, strain BY4716, 24 h, basal condition (AID 1173); details: OD600, 24 h, higher = more signal, called active from +8 up or from −8 down
# [3] = MM1S myeloma cell viability, profiling panel, resazurin fluorescence, basal, 24 h, PK04 Diversity Set (AID 1174); details: higher = more signal, called active from +8 up or from −8 down;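 note: MM1S multiple myeloma cell line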
# [4] = target: Dihydroorotate dehydrogenase (quinone), mitochondrial (Plasmodium falciparum (isolate 3D7)) (UniProt Q08210); test: PfDHODH enzyme inhibitors, primary screen, biochemical, C-terminal His tag, absorbance 600 nm (AID 1175); details: DCIP absorbance 600 nm, higher = more signal, called active from +8 up or from −8 down;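 note: recombinant parasite enzyme with a five histidine tag at its C terminus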
# Dihydroorotate dehydrogenase (quinone), mitochondrial (Plasmodium falciparum (isolate 3D7)), sequence (Q08210 whole entry, looked up): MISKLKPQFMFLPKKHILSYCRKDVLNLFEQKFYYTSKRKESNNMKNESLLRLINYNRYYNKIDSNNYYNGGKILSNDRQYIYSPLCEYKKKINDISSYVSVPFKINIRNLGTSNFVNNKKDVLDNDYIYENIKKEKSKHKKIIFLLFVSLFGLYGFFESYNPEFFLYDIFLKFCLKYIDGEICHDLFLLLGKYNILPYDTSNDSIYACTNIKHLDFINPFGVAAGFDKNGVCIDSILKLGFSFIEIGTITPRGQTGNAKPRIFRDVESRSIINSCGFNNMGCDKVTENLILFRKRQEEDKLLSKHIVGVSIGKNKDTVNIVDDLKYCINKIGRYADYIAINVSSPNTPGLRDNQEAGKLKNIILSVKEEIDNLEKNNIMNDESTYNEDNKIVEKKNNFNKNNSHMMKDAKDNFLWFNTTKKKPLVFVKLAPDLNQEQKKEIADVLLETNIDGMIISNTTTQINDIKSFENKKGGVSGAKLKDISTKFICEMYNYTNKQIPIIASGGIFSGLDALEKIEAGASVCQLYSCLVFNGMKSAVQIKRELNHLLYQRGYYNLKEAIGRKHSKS
# [5] = P. aeruginosa biofilm formation inhibitors, primary screen, strain PAO1, LB-PBS medium, absorbance 600 nm (AID 1176); details: P. aeruginosa PAO1 growth/biofilm, A600, 12 h; higher = more signal
# [6] = S. cerevisiae RM11-1a growth modifiers, primary screen, strain RM11-1a, OD600, basal, 24 h (AID 1177); details: OD600, 24 h, higher = more signal, called active from +8 up or from −8 down;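 note: cultures grown under basal conditions with no added stressor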
# [7] = E. coli acrAB mutant growth effects, primary screen, E. coli filamentation inducers, strain DRC39, OD650, 24 h (AID 1178); details: higher = more signal, called active from +8 up or from −8 down;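 note: growth measured as culture turbidity by optical density at 650 nm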
# [8] = E. coli acrAB mutant growth effects, primary screen, E. coli filamentation inducers, strain DRC39, OD650, 48 h (AID 1179);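 note: screen aims at cell division blockers that make cells filament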; details: E. coli DRC39 delta-acrAB growth, higher = more signal, called active from +8 up or from −8 down
# [9] = RPMI8226 myeloma cell viability, profiling panel, resazurin fluorescence, basal, 24 h, PK04 Diversity Set (AID 1180); details: higher = more signal;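 note: RPMI8826 multiple myeloma cell line at 5000 cells per well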
# [10] = target: E3 ubiquitin-protein ligase XIAP (Homo sapiens) (UniProt P98170); test: XIAP binders, primary screen, biophysical, small-molecule microarray, fluorescence 635 nm (AID 1181); details: small-molecule microarray binding, higher = more signal;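 note: score merges 667 nm emission and signal to noise over triplicate slides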
# E3 ubiquitin-protein ligase XIAP (Homo sapiens), sequence (P98170 whole entry, looked up): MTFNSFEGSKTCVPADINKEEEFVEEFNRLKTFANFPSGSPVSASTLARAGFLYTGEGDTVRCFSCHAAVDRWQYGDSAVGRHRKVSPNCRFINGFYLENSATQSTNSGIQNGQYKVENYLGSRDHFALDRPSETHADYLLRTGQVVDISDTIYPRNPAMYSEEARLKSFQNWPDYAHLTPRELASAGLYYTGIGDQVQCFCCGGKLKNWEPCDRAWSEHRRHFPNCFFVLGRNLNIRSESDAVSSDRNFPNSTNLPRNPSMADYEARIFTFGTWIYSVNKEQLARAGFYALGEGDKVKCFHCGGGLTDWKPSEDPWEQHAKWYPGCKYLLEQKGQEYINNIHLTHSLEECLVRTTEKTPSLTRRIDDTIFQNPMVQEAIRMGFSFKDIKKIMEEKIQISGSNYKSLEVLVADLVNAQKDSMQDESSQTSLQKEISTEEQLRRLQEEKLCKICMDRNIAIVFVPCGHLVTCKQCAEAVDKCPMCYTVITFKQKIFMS
# [11] = tested on: XIP peptide (Xip251-270) binding; test: small-molecule binders of XIP peptide, primary screen, biochemical, small-molecule microarray, fluorescence 635/667 nm, 0.1 µg/mL protein (AID 1182); details: fluorescent protein binding, 635 nm, higher = more signal, called active from +8 up or from −8 down
# [12] = tested on: XIP peptide (Xip251-270); test: small-molecule binders of XIP peptide, primary screen, biochemical, small-molecule microarray, fluorescence 635/667 nm, 0.5 µg/mL protein (AID 1183); details: small-molecule microarray binding, fluorescence 635 nm; higher = more signal
# [13] = Plasmodium falciparum growth inhibition, primary screen, strain 3D7, DAPI fluorescence, 100 nL (AID 1184);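 note: parasites grown inside human red blood cells in medium with human serum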; details: P. falciparum 3D7 growth, 3 d, higher = more signal
# [14] = target: Homeobox protein Hox-A13 (Mus musculus) (UniProt Q62424); test: inhibitors of HoxA13-DNA binding, primary screen, biochemical, fluorescence polarization, labeled oligonucleotide (AID 1185); details: 15 min, higher = more signal, called active from +8 up or from −8 down
# Homeobox protein Hox-A13 (Mus musculus), sequence (Q62424 whole entry, looked up): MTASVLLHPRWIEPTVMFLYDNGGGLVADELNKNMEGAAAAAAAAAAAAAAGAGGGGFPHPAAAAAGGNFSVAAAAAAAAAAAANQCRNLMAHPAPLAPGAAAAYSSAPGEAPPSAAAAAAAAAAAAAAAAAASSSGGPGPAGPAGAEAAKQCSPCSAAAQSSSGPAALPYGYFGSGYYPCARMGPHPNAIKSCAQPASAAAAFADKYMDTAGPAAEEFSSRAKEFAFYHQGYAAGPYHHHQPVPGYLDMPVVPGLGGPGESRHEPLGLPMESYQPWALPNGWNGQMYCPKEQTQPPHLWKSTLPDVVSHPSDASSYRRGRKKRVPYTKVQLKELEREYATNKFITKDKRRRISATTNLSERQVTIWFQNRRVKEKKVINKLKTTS
# [15] = inhibitors of hydroxyurea-induced Chk1 phosphorylation, primary screen, imaging, HeLa, phospho-Chk1 antibody, percent positive cells (AID 1186); details: hydroxyurea-induced phospho-Chk1 immunofluorescence imaging, higher = more signal
# [16] = inhibitors of hydroxyurea-induced Chk1 phosphorylation, primary screen, imaging, HeLa, phospho-Chk1 nuclear intensity (AID 1187); details: hydroxyurea-induced phospho-Chk1 immunofluorescence imaging, higher = more signal
Structure (SMILES),z-score [1],z-score [2],z-score [3],composite z-score [4],z-score [5],z-score [6],z-score [7],z-score [8],z-score [9],composite z-score [10],composite z-score [11],composite z-score [12],z-score [13],z-score [14],z-score [15],z-score [16]
O=c1cccc(-c2ccccc2C(F)(F)F)o1,-0.719,-3.23 (inactive),-0.256 (inactive),-0.636 (inactive),0.698 (inactive),-0.432 (inactive),-0.736 (inactive),-0.275 (inactive),-0.59,0.144,-0.808 (inactive),-0.597,1.58,-1.43 (inactive),-0.968 (inactive),-1.66 (inactive)
O=C1NC(=O)C2C1C=CC(C(O)c1ccc(F)cc1)N2Nc1ccccn1 (stereo not drawn),-1.78,0.272 (inactive),-1.28 (inactive),0.791 (inactive),1.77 (inactive),0.624 (inactive),-0.684 (inactive),-0.69 (inactive),-1.64,0.172,-0.184 (inactive),0.13,1.25,-1.55 (inactive),0.255 (inactive),0.0273 (inactive)
CCOC(=O)C[C@H]1[C@H](OC(=O)c2ccc(C(=O)c3ccccc3)cc2)[C@@H](NC(=O)c2ccc3ccccc3c2)c2cc(OCCCO)ccc2N1C(=O)c1ccc2ccccc2n1,0.213,-0.628 (inactive),0.64 (inactive),0.824 (inactive),-0.595 (inactive),0.351 (inactive),0.571 (inactive),0.534 (inactive),0.395,-0.0726,0.27 (inactive),0.197,-2.68,-1.96 (inactive),-0.318 (inactive),0.25 (inactive)
COc1cccc(C[C@H]2C[C@@H](CO[Si](C(C)C)(C(C)C)C(C)C)N3C(=O)[C@@]4(C(C)=O)O[C@@]23[C@@H]2C(=O)N(C)C(=O)[C@@H]24)c1,0.65,0.294 (inactive),-0.494 (inactive),0.0539 (inactive),0.82 (inactive),0.993 (inactive),-0.493 (inactive),-0.638 (inactive),-0.334,0.0082,0.234 (inactive),0.61,-1.75,-3.39 (inactive),-0.365 (inactive),-0.482 (inactive)
COCCOC(=O)N1C(=O)[C@@]2(c3cc(C#CCC(C(=O)OC)C(=O)OC)ccc31)[C@H](C(=O)N1CCc3cc(OC)c(OC)cc3C1)[C@H]1C(=O)O[C@H](c3ccccc3)[C@H](c3ccccc3)N1[C@@H]2c1ccc(O)cc1,0.227,0.541 (inactive),-0.0494 (inactive),-0.0728 (inactive),-0.0757 (inactive),1.34 (inactive),0.992 (inactive),0.199 (inactive),-0.888,-0.0034,0.596 (inactive),0.676,-2.02,-1.46 (inactive),0.182 (inactive),0.424 (inactive)
C=CCC(OC(C)=O)[C@@H]1[C@@H](N(Cc2ccc(-c3ccccc3)cc2)C(=O)c2cccc3ccccc23)c2cc(OCCCO)ccc2N1C(=O)c1ccc2ccccc2c1 (stereo partly drawn),-0.784,-0.185 (inactive),-0.967 (inactive),-0.318 (inactive),0.48 (inactive),-0.865 (inactive),0.144 (inactive),-0.455 (inactive),-1.3,-0.0017,0.15 (inactive),-0.0461,-1.76,-1.33 (inactive),-0.293 (inactive),-0.006 (inactive)
O=C1O[C@@H](c2ccccc2)[C@@H](c2ccccc2)N2[C@@H](c3ccc(O)cc3)[C@]3(C(=O)Nc4ccc(C#CC5=CCCCC5)cc43)[C@@H](C(=O)N3CCCCCCC3)[C@H]12,-0.109,-1.2 (inactive),0.158 (inactive),-1.81 (inactive),1.22 (inactive),-0.976 (inactive),0.326 (inactive),-0.199 (inactive),0.177,0.691,1.52 (inactive),0.816,-1.99,4.91 (inactive),-0.434 (inactive),-0.686 (inactive)
O=C1C2C=CC(C(O)c3cccc(O)c3)N(Nc3ccccc3F)C2C(=O)N1c1ccccc1 (stereo not drawn),0.244,-14.7 (active),-0.343 (inactive),-2.46 (inactive),1.22 (inactive),-7.32 (inactive),0.684 (inactive),0.573 (inactive),0.133,0.0345,1.62 (inactive),0.632,-1.33,-3.57 (inactive),-0.388 (inactive),-1.33 (inactive)
